These binders were tested against AgAbp1 (assay: SPOT peptide array binding signal intensity (averaged, normalized) (arbitrary units (background-subtracted, floor 0; scale differs between SH3 domains)); higher = stronger binding of the SH3 domain to the peptide).
Outline: (§1)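 Binding signal is given in arbitrary units that differ between domains and is the normalized, background-subtracted spot intensity averaged across replicates. Each GST-SH3 fusion from one of four yeast species was made in E. coli BL21(DE3), purified on glutathione Sepharose and incubated at 10 μg/ml overnight at 4°C on cellulose-bound synthetic 15-mer peptides in which cysteines were replaced by serines. Detection used anti-GST antibody, an HRP anti-mouse secondary and luminol, followed by imaging and Genespotter quantification.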

Binder	SPOT peptide array binding signal intensity
DRIRMFIRFPKFLLE	9.5

What follows are binders tested against AgBbc1 in the same assay as above.
Outline: as §1

Binder	SPOT peptide array binding signal intensity
DRIRMFIRFPKFLLE	5

The binders below were run against AgBem1-D1 in the same assay as above.
Outline: as §1

Binder	SPOT peptide array binding signal intensity
DRIRMFIRFPKFLLE	153

The binders below were run against AgBzz1-D1 in the same assay as above.
Outline: as §1

Binder	SPOT peptide array binding signal intensity
DRIRMFIRFPKFLLE	12

The binders below were run against AgBzz1-D2 in the same assay as above.
Outline: as §1

Binder	SPOT peptide array binding signal intensity
DRIRMFIRFPKFLLE	20

Each binder was assayed against AgCyk3 in the same assay as above.
Outline: as §1

Binder	SPOT peptide array binding signal intensity
DRIRMFIRFPKFLLE	5.5

The binders below were run against AgFus1 in the same assay as above.
Outline: as §1

Binder	SPOT peptide array binding signal intensity
DRIRMFIRFPKFLLE	524

The binders below were run against AgHof1 in the same assay as above.
Outline: as §1

Binder	SPOT peptide array binding signal intensity
DRIRMFIRFPKFLLE	27.5

Each binder was assayed against AgHse1 in the same assay as above.
Outline: as §1

Binder	SPOT peptide array binding signal intensity
DRIRMFIRFPKFLLE	1880

What follows are binders tested against AgLsb1 in the same assay as above.
Outline: as §1

Binder	SPOT peptide array binding signal intensity
DRIRMFIRFPKFLLE	1

The binders below were run against AgLsb4 in the same assay as above.
Outline: as §1

Binder	SPOT peptide array binding signal intensity
DRIRMFIRFPKFLLE	105

These binders were tested against AgMyo5 in the same assay as above.
Outline: as §1

Binder	SPOT peptide array binding signal intensity
DRIRMFIRFPKFLLE	0.5

The binders below were run against AgNbp2 in the same assay as above.
Outline: as §1

Binder	SPOT peptide array binding signal intensity
DRIRMFIRFPKFLLE	278

Each binder was assayed against AgRvs167 in the same assay as above.
Outline: as §1

Binder	SPOT peptide array binding signal intensity
DRIRMFIRFPKFLLE	4.33

The binders below were run against AgSho1 in the same assay as above.
Outline: as §1

Binder	SPOT peptide array binding signal intensity
DRIRMFIRFPKFLLE	132

These binders were tested against AgSla1-D1-D2 in the same assay as above.
Outline: as §1

Binder	SPOT peptide array binding signal intensity
DRIRMFIRFPKFLLE	236

Each binder was assayed against AgSla1-D3 in the same assay as above.
Outline: as §1

Binder	SPOT peptide array binding signal intensity
DRIRMFIRFPKFLLE	5.5

These binders were tested against CaAbp1-D1 in the same assay as above.
Outline: as §1

Binder	SPOT peptide array binding signal intensity
DRIRMFIRFPKFLLE	470

Each binder was assayed against CaAbp1-D2 in the same assay as above.
Outline: as §1

Binder	SPOT peptide array binding signal intensity
DRIRMFIRFPKFLLE	318

These binders were tested against CaBbc1 in the same assay as above.
Outline: as §1

Binder	SPOT peptide array binding signal intensity
DRIRMFIRFPKFLLE	22.2

Each binder was assayed against CaBem1-D1 in the same assay as above.
Outline: as §1

Binder	SPOT peptide array binding signal intensity
DRIRMFIRFPKFLLE	27

The binders below were run against CaBzz1-D1 in the same assay as above.
Outline: as §1

Binder	SPOT peptide array binding signal intensity
DRIRMFIRFPKFLLE	4

Each binder was assayed against CaBzz1-D2 in the same assay as above.
Outline: as §1

Binder	SPOT peptide array binding signal intensity
DRIRMFIRFPKFLLE	6.75

The binders below were run against CaCyk3 in the same assay as above.
Outline: as §1

Binder	SPOT peptide array binding signal intensity
DRIRMFIRFPKFLLE	30.5

What follows are binders tested against CaFus1 in the same assay as above.
Outline: as §1

Binder	SPOT peptide array binding signal intensity
DRIRMFIRFPKFLLE	1830

What follows are binders tested against CaHof1 in the same assay as above.
Outline: as §1

Binder	SPOT peptide array binding signal intensity
DRIRMFIRFPKFLLE	0.5

What follows are binders tested against CaHse1 in the same assay as above.
Outline: as §1

Binder	SPOT peptide array binding signal intensity
DRIRMFIRFPKFLLE	191

These binders were tested against CaLsb1 in the same assay as above.
Outline: as §1

Binder	SPOT peptide array binding signal intensity
DRIRMFIRFPKFLLE	0.5

What follows are binders tested against CaLsb4 in the same assay as above.
Outline: as §1

Binder	SPOT peptide array binding signal intensity
DRIRMFIRFPKFLLE	108

What follows are binders tested against CaMyo5 in the same assay as above.
Outline: as §1

Binder	SPOT peptide array binding signal intensity
DRIRMFIRFPKFLLE	42.5

The binders below were run against CaNbp2 in the same assay as above.
Outline: as §1

Binder	SPOT peptide array binding signal intensity
DRIRMFIRFPKFLLE	1050

These binders were tested against CaRvs167 in the same assay as above.
Outline: as §1

Binder	SPOT peptide array binding signal intensity
DRIRMFIRFPKFLLE	238

Each binder was assayed against CaRvs167-3 in the same assay as above.
Outline: as §1

Binder	SPOT peptide array binding signal intensity
DRIRMFIRFPKFLLE	413

What follows are binders tested against CaSho1 in the same assay as above.
Outline: as §1

Binder	SPOT peptide array binding signal intensity
DRIRMFIRFPKFLLE	1280

What follows are binders tested against CaSla1-D1-D2 in the same assay as above.
Outline: as §1

Binder	SPOT peptide array binding signal intensity
DRIRMFIRFPKFLLE	67

These binders were tested against CaSla1-D3 in the same assay as above.
Outline: as §1

Binder	SPOT peptide array binding signal intensity
DRIRMFIRFPKFLLE	182

What follows are binders tested against ScAbp1 in the same assay as above.
Outline: as §1

Binder	SPOT peptide array binding signal intensity
DRIRMFIRFPKFLLE	52.5

Each binder was assayed against ScBbc1 in the same assay as above.
Outline: as §1

Binder	SPOT peptide array binding signal intensity
DRIRMFIRFPKFLLE	1.5

What follows are binders tested against ScBem1-D1 in the same assay as above.
Outline: as §1

Binder	SPOT peptide array binding signal intensity
DRIRMFIRFPKFLLE	3

These binders were tested against ScBzz1-D1 in the same assay as above.
Outline: as §1

Binder	SPOT peptide array binding signal intensity
DRIRMFIRFPKFLLE	16

The binders below were run against ScBzz1-D2 in the same assay as above.
Outline: as §1

Binder	SPOT peptide array binding signal intensity
DRIRMFIRFPKFLLE	12.5

What follows are binders tested against ScCyk3 in the same assay as above.
Outline: as §1

Binder	SPOT peptide array binding signal intensity
DRIRMFIRFPKFLLE	62

What follows are binders tested against ScFus1 in the same assay as above.
Outline: as §1

Binder	SPOT peptide array binding signal intensity
DRIRMFIRFPKFLLE	601

Each binder was assayed against ScHof1 in the same assay as above.
Outline: as §1

Binder	SPOT peptide array binding signal intensity
DRIRMFIRFPKFLLE	1.25

Each binder was assayed against ScHse1 in the same assay as above.
Outline: as §1

Binder	SPOT peptide array binding signal intensity
DRIRMFIRFPKFLLE	1400

The binders below were run against ScLsb1 in the same assay as above.
Outline: as §1

Binder	SPOT peptide array binding signal intensity
DRIRMFIRFPKFLLE	≤ 0

Each binder was assayed against ScLsb2 in the same assay as above.
Outline: as §1

Binder	SPOT peptide array binding signal intensity
DRIRMFIRFPKFLLE	≤ 0

What follows are binders tested against ScLsb3 in the same assay as above.
Outline: as §1

Binder	SPOT peptide array binding signal intensity
DRIRMFIRFPKFLLE	87

The binders below were run against ScLsb4 in the same assay as above.
Outline: as §1

Binder	SPOT peptide array binding signal intensity
DRIRMFIRFPKFLLE	19

These binders were tested against ScMyo3 in the same assay as above.
Outline: as §1

Binder	SPOT peptide array binding signal intensity
DRIRMFIRFPKFLLE	1

The binders below were run against ScMyo5 in the same assay as above.
Outline: as §1

Binder	SPOT peptide array binding signal intensity
DRIRMFIRFPKFLLE	1

Each binder was assayed against ScNbp2 in the same assay as above.
Outline: as §1

Binder	SPOT peptide array binding signal intensity
DRIRMFIRFPKFLLE	356

The binders below were run against ScPex13 in the same assay as above.
Outline: as §1

Binder	SPOT peptide array binding signal intensity
DRIRMFIRFPKFLLE	14.8

What follows are binders tested against ScRvs167 in the same assay as above.
Outline: as §1

Binder	SPOT peptide array binding signal intensity
DRIRMFIRFPKFLLE	22.7

These binders were tested against ScSho1 in the same assay as above.
Outline: as §1

Binder	SPOT peptide array binding signal intensity
DRIRMFIRFPKFLLE	870

The binders below were run against ScSla1-D1-D2 in the same assay as above.
Outline: as §1

Binder	SPOT peptide array binding signal intensity
DRIRMFIRFPKFLLE	48.5

The binders below were run against ScSla1-D3 in the same assay as above.
Outline: as §1

Binder	SPOT peptide array binding signal intensity
DRIRMFIRFPKFLLE	69

Each binder was assayed against SpAbp1-D1 in the same assay as above.
Outline: as §1

Binder	SPOT peptide array binding signal intensity
DRIRMFIRFPKFLLE	334

These binders were tested against SpBbc1 in the same assay as above.
Outline: as §1

Binder	SPOT peptide array binding signal intensity
DRIRMFIRFPKFLLE	2.5

What follows are binders tested against SpBzz1-D1 in the same assay as above.
Outline: as §1

Binder	SPOT peptide array binding signal intensity
DRIRMFIRFPKFLLE	103
